# Laboratory results from the supplement of paper PMC10849652.
# Targets with a hit are over-represented here; the source holds about 8,800 in all. About 0.5% of all pairs of compound and target were hits. A number with no mark means an inactive call.
# How the values were obtained:
# Assay in all cases: log2 fold change, soluble protein after heating vs DMSO (PISA); higher = thermal stabilisation; K562 lysate, 10 uM; active = over 0.2 and 3.5 SD of the protein, either way, in both replicates (recomputed)
# [1] = compound: NCC(=O)Nc1ccc(-n2nc(C(F)(F)F)cc2-c2ccc3c(ccc4ccccc43)c2)cc1
# Summary of the method: (§1)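 Following dounce homogenisation of K562 pellets in PBS pH 7.4 with 1 mM MgCl2, crude extract at 1 mg/mL protein was incubated for 30 min with 10 μM compound. Aliquots were then heated for 3 min over 48°C-58°C and pooled, NP-40 was added to 0.5% at 4°C, and soluble protein was recovered as the supernatant at 21,000xg for 90 min. Channel-sum-equalised TMTpro 16plex LC-MS/MS quantified this protein. Each value, from duplicates, is a log-two fold change in thermal stability relative to solvent controls.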
# [2] = compound: O=C(CCCCCCC(=O)Nc1ccccc1)NO [vorinostat]
# Summary of the method: as §1
# [3] = compound: O=C(O)c1ccc2c(c1)nc(Nc1cccc(Cl)c1)c1ccncc12 [silmitasertib]
# Summary of the method: as §1
# [4] = compound: O=C1NC(=O)C(c2cnc3ccccn23)=C1c1cn2c3c(cc(F)cc13)CN(C(=O)N1CCCCC1)CC2
# Summary of the method: as §1
# [5] = compound: c1cn2cc(-c3ccc4cn[nH]c4c3)nc(Nc3ccc(N4CCOCC4)cc3)c2n1 [entospletinib]
# Summary of the method: as §1
# Sequence of UniProt Q96NL8 (Q96NL8 whole entry, looked up): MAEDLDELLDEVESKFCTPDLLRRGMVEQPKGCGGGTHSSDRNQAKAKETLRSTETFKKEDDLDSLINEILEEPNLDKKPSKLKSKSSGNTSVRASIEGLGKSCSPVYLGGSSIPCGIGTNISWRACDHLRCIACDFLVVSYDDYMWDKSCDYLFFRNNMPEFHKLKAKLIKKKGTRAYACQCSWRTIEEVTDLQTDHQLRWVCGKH
# Sequence of UniProt Q3L8U1 (Q3L8U1 whole entry, looked up): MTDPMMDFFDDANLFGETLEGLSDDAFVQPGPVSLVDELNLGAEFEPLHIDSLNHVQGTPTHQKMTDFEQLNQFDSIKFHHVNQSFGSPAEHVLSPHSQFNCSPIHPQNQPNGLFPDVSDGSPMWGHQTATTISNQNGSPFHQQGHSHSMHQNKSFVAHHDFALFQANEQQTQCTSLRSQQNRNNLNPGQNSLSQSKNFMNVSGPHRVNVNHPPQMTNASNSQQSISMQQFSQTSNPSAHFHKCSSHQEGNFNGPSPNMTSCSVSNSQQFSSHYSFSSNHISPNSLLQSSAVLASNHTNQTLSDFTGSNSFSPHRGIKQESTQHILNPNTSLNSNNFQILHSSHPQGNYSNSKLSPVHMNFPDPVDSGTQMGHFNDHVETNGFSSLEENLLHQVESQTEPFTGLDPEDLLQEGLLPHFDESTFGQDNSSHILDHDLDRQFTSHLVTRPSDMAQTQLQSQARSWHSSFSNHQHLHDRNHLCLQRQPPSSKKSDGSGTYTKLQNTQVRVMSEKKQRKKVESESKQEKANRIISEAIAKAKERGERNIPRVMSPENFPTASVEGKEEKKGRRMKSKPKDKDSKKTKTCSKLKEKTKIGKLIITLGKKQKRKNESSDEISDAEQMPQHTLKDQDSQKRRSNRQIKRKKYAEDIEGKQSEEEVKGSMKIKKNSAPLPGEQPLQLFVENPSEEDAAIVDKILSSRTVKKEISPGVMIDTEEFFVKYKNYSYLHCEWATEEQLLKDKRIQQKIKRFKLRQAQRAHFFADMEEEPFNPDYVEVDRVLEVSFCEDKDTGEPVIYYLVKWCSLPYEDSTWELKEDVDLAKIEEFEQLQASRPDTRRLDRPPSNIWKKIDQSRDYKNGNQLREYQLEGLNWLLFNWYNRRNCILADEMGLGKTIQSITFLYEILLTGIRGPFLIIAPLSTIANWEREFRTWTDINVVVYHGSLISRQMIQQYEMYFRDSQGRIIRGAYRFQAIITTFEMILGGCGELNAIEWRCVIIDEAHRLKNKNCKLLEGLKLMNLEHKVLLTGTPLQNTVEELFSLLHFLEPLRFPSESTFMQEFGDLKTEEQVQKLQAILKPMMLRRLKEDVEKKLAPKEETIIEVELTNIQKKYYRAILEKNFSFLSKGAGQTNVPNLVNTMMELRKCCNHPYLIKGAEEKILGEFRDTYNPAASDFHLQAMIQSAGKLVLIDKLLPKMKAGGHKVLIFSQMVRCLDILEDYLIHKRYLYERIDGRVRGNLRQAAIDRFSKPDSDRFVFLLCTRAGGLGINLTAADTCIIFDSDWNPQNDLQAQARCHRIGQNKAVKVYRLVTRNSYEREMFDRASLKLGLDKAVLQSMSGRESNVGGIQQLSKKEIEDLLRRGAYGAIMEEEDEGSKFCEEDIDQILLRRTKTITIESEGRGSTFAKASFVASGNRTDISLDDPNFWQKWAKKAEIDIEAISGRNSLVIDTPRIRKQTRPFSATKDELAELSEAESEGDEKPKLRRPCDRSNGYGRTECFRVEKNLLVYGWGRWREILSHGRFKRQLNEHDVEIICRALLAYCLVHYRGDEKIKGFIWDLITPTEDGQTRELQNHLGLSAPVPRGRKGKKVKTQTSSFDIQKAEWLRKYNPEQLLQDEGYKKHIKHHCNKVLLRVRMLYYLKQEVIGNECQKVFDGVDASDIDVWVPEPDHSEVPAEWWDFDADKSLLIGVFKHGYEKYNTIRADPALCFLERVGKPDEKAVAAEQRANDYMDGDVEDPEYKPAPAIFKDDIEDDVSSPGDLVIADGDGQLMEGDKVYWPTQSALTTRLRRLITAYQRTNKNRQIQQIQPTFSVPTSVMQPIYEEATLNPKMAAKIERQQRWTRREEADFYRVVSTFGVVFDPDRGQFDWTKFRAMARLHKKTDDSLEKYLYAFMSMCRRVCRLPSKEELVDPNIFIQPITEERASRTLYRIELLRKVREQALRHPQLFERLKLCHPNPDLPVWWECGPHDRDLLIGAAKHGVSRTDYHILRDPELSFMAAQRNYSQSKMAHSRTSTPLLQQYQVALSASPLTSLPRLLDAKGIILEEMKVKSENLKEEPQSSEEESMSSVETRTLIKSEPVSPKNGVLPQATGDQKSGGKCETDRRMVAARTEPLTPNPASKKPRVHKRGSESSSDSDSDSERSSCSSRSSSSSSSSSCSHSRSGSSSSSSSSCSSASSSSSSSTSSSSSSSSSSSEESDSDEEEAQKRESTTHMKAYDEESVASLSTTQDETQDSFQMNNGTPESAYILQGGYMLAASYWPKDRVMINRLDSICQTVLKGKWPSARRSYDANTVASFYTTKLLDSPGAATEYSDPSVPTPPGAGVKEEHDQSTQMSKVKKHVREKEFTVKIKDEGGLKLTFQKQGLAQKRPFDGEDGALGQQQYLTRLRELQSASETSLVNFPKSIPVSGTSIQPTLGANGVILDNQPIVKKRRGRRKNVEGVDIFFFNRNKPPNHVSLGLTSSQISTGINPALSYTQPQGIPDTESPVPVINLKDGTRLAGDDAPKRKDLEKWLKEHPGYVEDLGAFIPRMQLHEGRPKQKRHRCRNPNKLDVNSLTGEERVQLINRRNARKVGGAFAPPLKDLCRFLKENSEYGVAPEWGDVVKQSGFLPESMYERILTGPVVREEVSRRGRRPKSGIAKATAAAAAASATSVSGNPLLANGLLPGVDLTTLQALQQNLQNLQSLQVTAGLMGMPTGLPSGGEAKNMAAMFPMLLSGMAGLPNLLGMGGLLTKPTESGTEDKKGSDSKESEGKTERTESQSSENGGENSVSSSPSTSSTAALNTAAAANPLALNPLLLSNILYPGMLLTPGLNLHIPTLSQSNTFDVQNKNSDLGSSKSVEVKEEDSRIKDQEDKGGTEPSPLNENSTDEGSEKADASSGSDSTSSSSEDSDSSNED
# Sequence of UniProt Q12981 (Q12981 whole entry, looked up): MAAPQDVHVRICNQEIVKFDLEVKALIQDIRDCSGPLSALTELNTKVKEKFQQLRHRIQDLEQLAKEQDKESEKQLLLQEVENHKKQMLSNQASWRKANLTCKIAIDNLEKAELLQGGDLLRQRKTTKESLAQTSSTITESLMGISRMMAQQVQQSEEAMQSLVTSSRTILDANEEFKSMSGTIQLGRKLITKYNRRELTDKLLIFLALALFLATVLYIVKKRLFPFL
# Sequence of UniProt P16152 (P16152 whole entry, looked up): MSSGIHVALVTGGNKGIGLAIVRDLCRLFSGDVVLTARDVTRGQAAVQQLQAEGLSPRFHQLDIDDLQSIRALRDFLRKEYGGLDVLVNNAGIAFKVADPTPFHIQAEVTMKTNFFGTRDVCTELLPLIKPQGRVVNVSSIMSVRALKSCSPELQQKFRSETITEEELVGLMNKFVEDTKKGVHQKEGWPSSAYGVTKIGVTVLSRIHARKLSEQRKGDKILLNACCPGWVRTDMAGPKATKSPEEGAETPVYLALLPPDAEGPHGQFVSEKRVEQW
# Sequence of UniProt Q6P1S2 (Q6P1S2 whole entry, looked up): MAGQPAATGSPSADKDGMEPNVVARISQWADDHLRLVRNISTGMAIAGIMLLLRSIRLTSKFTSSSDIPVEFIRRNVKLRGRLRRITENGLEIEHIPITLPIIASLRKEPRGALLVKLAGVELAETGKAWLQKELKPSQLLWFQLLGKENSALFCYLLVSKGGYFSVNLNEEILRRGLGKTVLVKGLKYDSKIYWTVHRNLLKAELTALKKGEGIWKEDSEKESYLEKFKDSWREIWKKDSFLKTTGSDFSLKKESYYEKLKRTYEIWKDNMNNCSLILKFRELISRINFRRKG
# Sequence of UniProt Q8N960 (Q8N960 whole entry, looked up): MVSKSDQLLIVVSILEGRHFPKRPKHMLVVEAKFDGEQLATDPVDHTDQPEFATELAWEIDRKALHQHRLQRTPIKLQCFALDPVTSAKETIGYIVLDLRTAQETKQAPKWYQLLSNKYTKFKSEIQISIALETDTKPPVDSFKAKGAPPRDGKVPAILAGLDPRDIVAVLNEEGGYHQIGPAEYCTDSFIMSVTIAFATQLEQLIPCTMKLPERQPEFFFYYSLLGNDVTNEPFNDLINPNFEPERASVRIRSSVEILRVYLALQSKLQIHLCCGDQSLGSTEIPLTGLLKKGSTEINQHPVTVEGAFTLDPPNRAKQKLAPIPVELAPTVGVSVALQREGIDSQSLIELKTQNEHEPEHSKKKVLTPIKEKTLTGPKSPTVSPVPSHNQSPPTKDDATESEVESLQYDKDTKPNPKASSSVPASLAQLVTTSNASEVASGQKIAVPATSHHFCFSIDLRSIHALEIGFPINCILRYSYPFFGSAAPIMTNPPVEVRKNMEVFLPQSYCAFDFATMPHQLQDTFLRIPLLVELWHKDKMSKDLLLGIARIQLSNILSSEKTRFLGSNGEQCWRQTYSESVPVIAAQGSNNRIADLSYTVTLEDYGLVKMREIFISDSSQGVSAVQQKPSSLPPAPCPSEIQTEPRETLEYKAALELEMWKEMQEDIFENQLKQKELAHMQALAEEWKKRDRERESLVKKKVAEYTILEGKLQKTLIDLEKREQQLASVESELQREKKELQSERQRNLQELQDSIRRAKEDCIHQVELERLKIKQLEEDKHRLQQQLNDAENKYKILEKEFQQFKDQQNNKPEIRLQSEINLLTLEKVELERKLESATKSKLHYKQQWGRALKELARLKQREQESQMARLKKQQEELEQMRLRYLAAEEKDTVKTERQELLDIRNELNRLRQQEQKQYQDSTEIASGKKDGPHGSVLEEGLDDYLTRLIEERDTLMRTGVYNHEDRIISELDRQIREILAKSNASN
Target,log2 fold change [1],log2 fold change [2],log2 fold change [3],log2 fold change [4],log2 fold change [5]
CAPNS1 (UniProt K7ES78),-0.234,-0.011,-0.037,0.141,
CASP3 (UniProt P42574),-0.031,0.058,-0.02,0.007,-0.027
BNIP1 (UniProt Q12981),-0.013,-0.049,0.066,-0.026,-0.051
C8orf37 (UniProt Q96NL8),0.206,0.084,0.044,0.008,-0.035
C3orf33 (UniProt Q6P1S2),-0.085,-0.118,-0.137,0.023,
CHD9 (UniProt Q3L8U1),-0.018,-0.111,0.075,-0.012,
CBR1 (UniProt P16152),-0.01,-0.377 (active),-0.024,0.033,0.006
CEP120 (UniProt Q8N960),0.261,0.042,-0.075,0.135,-0.13
CAPNS1 (UniProt P04632),-0.08,0.07,-0.007,-0.039,0.033
CENPQ (UniProt Q7L2Z9),-0.016,0.061,-0.014,0.028,0.047
